Inconclusive results are not listed. Active and inactive are the calls of the source. How the source made its calls, unless noted: active means hit-call score of the fitted dose curve at least 0.9, where 1 is the maximum; inconclusive means response in the unintended direction; inactive means score below 0.9.

Assay [1] is described as follows: ATG_TAL_CIS: Attagene CIS-FACTORIAL HepG2 Assay for human TAL Basal Promoter (AID 2282966; active means hit-call score of the fitted dose curve at least 0.9, where 1 is the maximum; inactive means score below 0.9;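 further: background control endpoint measuring basal TAL promoter reporter mRNA not a specific factor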). To be noted: HepG2 Attagene cis-factorial TAL promoter reporter; actives raise or lower the signal. Summed up:
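Steps: transfect HepG2 with multiple reporter transcription units; dose 24 h; isolate RNA, reverse-transcribe, PCR-amplify, label with 6-FAM, digest with HpaI; resolve by capillary electrophoresis. Bidirectional fitting against DMSO baseline.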

Assay [2] is described as follows: ATG_TGFb_CIS: Attagene CIS-FACTORIAL HepG2 Assay for human Transforming Growth Factor (TGF) (AID 2282967; active means hit-call score of the fitted dose curve at least 0.9, where 1 is the maximum; inactive means score below 0.9). As to conditions: HepG2 Attagene CIS TGFb reporter, mRNA transcription; actives raise or lower the signal. Summed up: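 Liver HepG2 line, cis-factorial reporter panel, 24 h dosing. Quantitation: RT-PCR products labeled with 6-FAM, cut with HpaI, resolved by capillary electrophoresis; DMSO-referenced bidirectional analysis.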

Assay [3] in a line: ATG_VDRE_CIS: Attagene CIS-FACTORIAL HepG2 Assay for human Vitamin D Receptor Element (VDRE) (AID 2282968; active means hit-call score of the fitted dose curve at least 0.9, where 1 is the maximum; inactive means score below 0.9). As to conditions: HepG2 VDRE cis-reporter transcription, actives raise or lower the signal. Summed up: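 Transiently transfected HepG2 cells carrying cis-regulated reporter transcription units were exposed for 24 h. Reporter mRNA was measured by RT-PCR with fluorescent labelling and capillary electrophoresis, and fitted in both directions against DMSO.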

Assay [4] deals with Steroid hormone receptor ERR1 (Homo sapiens) (UniProt P11474). Kind of assay: ATG_ERRa_TRANS: Attagene TRANS-FACTORIAL HepG2 Assay for human Estrogen-Related Receptor alpha (ERRa) (AID 2282971). To be noted: HepG2 Attagene TRANS reporter, ERRa transactivation. Summed up: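 Signal gain relative to DMSO for an ERRa-Gal4 chimeric receptor, read as reporter mRNA by RT-PCR/capillary electrophoresis. Human HepG2 liver cells, transient multiplex reporter transfection, 24 h chemical exposure.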

Assay [5] addresses X-box-binding protein 1 (Homo sapiens) (UniProt P17861). The assay can be described thus: ATG_Xbp1_CIS: Attagene CIS-FACTORIAL HepG2 Assay for human X-box Binding Protein 1 (XBP1) (AID 2282972; active means hit-call score of the fitted dose curve at least 0.9, where 1 is the maximum; inactive means score below 0.9). As to conditions: HepG2 XBP1 cis-element reporter, Attagene multiplex; actives raise or lower the signal. Put shortly:
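HepG2, transient MRTU transfection (cis-promoter driven), 24 h compound exposure. Total RNA → oligo(dT) RT → PCR → 6-FAM labeling → HpaI cut → CE. Bidirectional fit vs DMSO.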

Assay [6] can be described thus: ATG_M_19_TRANS: Attagene TRANS-FACTORIAL HepG2 Assay for M19 Transcription Factor (Internal Marker) (AID 2282974). As to conditions: HepG2 Attagene TRANS-FACTORIAL M19 internal marker reporter. Summed up: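 Measured here: internal-marker reporter transcript from HepG2 cells transfected with MRTUs, harvested at 24 h. cDNA PCR products were 6-FAM labelled by primer extension, cut with HpaI for 2 h at 37 C, and resolved by CE.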

Assay [7] has as its target Estrogen-related receptor gamma (Homo sapiens) (UniProt P62508). The assay can be described thus: ATG_ERRg_TRANS: Attagene TRANS-FACTORIAL HepG2 Assay for human Estrogen-Related Receptor gamma (ERRg) (AID 2282977).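 Further: hits increase reporter signal over DMSO so potencies reflect activators.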 As to conditions: HepG2 Attagene TRANS reporter, ERRg transactivation. Put shortly: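 HepG2 cells transiently transfected with multiplexed GAL4-UAS reporter units driven by chimeric NR-Gal4 proteins; 24 h exposure. Reporter mRNA quantified by RT-PCR, fluorescent labelling, HpaI digestion and capillary electrophoresis; gain of signal vs DMSO.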

The target in assay [8] is Glucocorticoid receptor (Homo sapiens) (UniProt P04150). The assay can be described thus: ATG_GR_TRANS: Attagene TRANS-FACTORIAL HepG2 Assay for human Glucocorticoid Receptor (GR) (AID 2282978).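 Further: activators score as hits since higher reporter transcript over DMSO is fitted.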 To be noted: HepG2 Attagene TRANS GR reporter, mRNA transcription. Summed up:
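Measurement of GAL4-UAS-driven reporter mRNA in human HepG2 liver cells 24 h post-dosing, using RT-PCR with fluorescent labelling and capillary electrophoresis; the transfected constructs report exogenous NR-GAL4 chimera activity, fitted upward against DMSO.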

Assay [9] addresses Bile acid receptor (Homo sapiens) (UniProt Q96RI1). The assay can be described thus: ATG_FXR_TRANS: Attagene TRANS-FACTORIAL HepG2 Assay for Farnesoid X Receptor (FXR) (AID 2282979).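 Further: hits raise reporter mRNA above DMSO so AC50 marks FXR activation.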 As to conditions: HepG2 Attagene TRANS FXR-GAL4 reporter transcription. Summed up: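 After 24 h chemical treatment of transfected HepG2 cells, GAL4-UAS reporter transcripts driven by an exogenous FXR-GAL4 fusion were measured by RT-PCR and capillary electrophoresis. Increases over DMSO were fitted.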

Assay [10] deals with Oxysterols receptor LXR-beta (Homo sapiens) (UniProt P55055). Kind of assay: ATG_LXRb_TRANS: Attagene TRANS-FACTORIAL HepG2 Assay for human Liver X Receptor beta (LXRb) (AID 2282981). To be noted: HepG2 Attagene TRANS GAL4-LXRb reporter, mRNA. Put shortly:
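HepG2 cells transiently transfected with GAL4-UAS reporter units for chimeric NR-Gal4 proteins, dosed for 24 h. Reporter transcripts measured by RT-PCR and capillary electrophoresis; gain-of-signal fitting relative to DMSO.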

Assay [11] concerns the target Hepatocyte nuclear factor 4-alpha (Homo sapiens) (UniProt P41235). Kind of assay: ATG_HNF4a_TRANS: Attagene TRANS-FACTORIAL HepG2 Assay for human Hepatocyte Nuclear Factor 4 alpha (HNF4a) (AID 2282982). As to conditions: HepG2 HNF4a transactivation reporter, mRNA readout. Put shortly: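 HepG2 cells transiently transfected with HNF4a-Gal4 chimera and GAL4-UAS reporter units, dosed for 24 h. Reporter mRNA measured by RT-PCR, fluorescent primer extension and capillary electrophoresis; gain-of-signal fitted relative to DMSO.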

A short description of assay [12]: ATG_M_06_TRANS: Attagene TRANS-FACTORIAL HepG2 Assay for M06 Transcription Factor (Internal Marker) (AID 2282983).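 Further: reporter transcript level by RT-PCR then capillary electrophoresis fluorescence.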 To be noted: HepG2 Attagene TRANS M06 internal marker reporter. Put shortly: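 Internal-marker background readout from a multiplexed TRANS reporter system in HepG2; 24 h dosing; mRNA induction quantified by RT-PCR plus capillary electrophoresis fluorescence; DMSO as negative control and baseline.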

The nature of assay [13]: ATG_M_32_TRANS: Attagene TRANS-FACTORIAL HepG2 Assay for M32 Transcription Factor (Internal Marker) (AID 2282984).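 Further: transcript level of a background control reporter unit measured by RT-PCR and capillary electrophoresis.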 As to conditions: HepG2 Attagene TRANS M32 internal marker reporter. Put shortly:
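HepG2 cells transiently transfected with GAL4-UAS reporter units, dosed for 24 hours. Reporter mRNA quantified by RT-PCR, 6-FAM labelling, HpaI digestion and capillary electrophoresis; internal-marker signal fitted upward relative to DMSO.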

Assay [14] has as its target Nuclear receptor subfamily 4 group A member 2 (Homo sapiens) (UniProt P43354). The assay can be described thus: ATG_NURR1_TRANS: Attagene TRANS-FACTORIAL HepG2 Assay for human Nuclear Receptor Related Protein 1 (NURR1) (AID 2282985). As to conditions: HepG2 Attagene TRANS reporter, mRNA readout. Summed up: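 HepG2 cells transiently transfected with NURR1-Gal4 chimera and GAL4-UAS reporter units; after 24 hr compound exposure, reporter mRNA quantified by RT-PCR and capillary electrophoresis; gain of signal fitted against DMSO.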

The target of assay [15] is Transcriptional activator Myb (Homo sapiens) (UniProt P10242). Kind of assay: ATG_Myb_CIS: Attagene CIS-FACTORIAL HepG2 Assay for human Myeloblastosis (Myb) Proto-Oncogene Transcription Factor (AID 2282986; active means hit-call score of the fitted dose curve at least 0.9, where 1 is the maximum; inactive means score below 0.9). As to conditions: HepG2 Attagene CIS-FACTORIAL Myb reporter transcription; actives raise or lower the signal. Put shortly:
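Fluorescence signals from capillary electrophoresis of RT-PCR-amplified reporter cDNA give the read-out. Cells: HepG2 transfected with multiple cis-regulated reporter units. Exposure lasts 24 hours; DMSO defines baseline for gain or loss of signal.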

Assay [16] concerns the target Nuclear respiratory factor 1 (Homo sapiens) (UniProt Q16656). Kind of assay: ATG_NRF1_CIS: Attagene CIS-FACTORIAL HepG2 Assay for human Nuclear Respiratory Factor 1 (NRF1) Orphan Gene (AID 2282987; active means hit-call score of the fitted dose curve at least 0.9, where 1 is the maximum; inactive means score below 0.9). To be noted: HepG2 NRF1 cis-element reporter, Attagene multiplex; actives raise or lower the signal. Summed up:
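Transcriptional reporter readout, one component of a 52-endpoint multiplexed HepG2 panel. Exposure 24 h; mRNA detected via RT-PCR and fluorescent capillary electrophoresis; fitting in both directions against DMSO.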

A short description of assay [17]: ATG_GAL4_TRANS: Attagene TRANS-FACTORIAL HepG2 Assay for GAL4 (Internal Marker) (AID 2282976). As to conditions: HepG2 Attagene TRANS GAL4 internal marker reporter. Summed up: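 Liver HepG2 line bearing multiplexed GAL4-UAS reporter constructs; 24 h chemical treatment. Transcripts were quantified as fluorescent fragments on capillary electrophoresis after RT-PCR and HpaI cut, with activity fitted upward from DMSO.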

In assay [18] the target is Oxysterols receptor LXR-alpha (Homo sapiens) (UniProt Q13133). Kind of assay: ATG_LXRa_TRANS: Attagene TRANS-FACTORIAL HepG2 Assay for human Liver X Receptor alpha (LXRa) (AID 2282980). To be noted: HepG2 Attagene TRANS reporter, LXRa transactivation. Summed up: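 In this multiplexed TRANS system, compounds act on HepG2 cells carrying GAL4-UAS reporter units and a receptor-GAL4 fusion for 24 h. Induced reporter RNA is amplified, fluorescently labelled and sized by capillary electrophoresis, with DMSO as baseline.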
Oxysterols receptor LXR-alpha (Homo sapiens), sequence (Q13133 whole entry, looked up, the tested form may be a part): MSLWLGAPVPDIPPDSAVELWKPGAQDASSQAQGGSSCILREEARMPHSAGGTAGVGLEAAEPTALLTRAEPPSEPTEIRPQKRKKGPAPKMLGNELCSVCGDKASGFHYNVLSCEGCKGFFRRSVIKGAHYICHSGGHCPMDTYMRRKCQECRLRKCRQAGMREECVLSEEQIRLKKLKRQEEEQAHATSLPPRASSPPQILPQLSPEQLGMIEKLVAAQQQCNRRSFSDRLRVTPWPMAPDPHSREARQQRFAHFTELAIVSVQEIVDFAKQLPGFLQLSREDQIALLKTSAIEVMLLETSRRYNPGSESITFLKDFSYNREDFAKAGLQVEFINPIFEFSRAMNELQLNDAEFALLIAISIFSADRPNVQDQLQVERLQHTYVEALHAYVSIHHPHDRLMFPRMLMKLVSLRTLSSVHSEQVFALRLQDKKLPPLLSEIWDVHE

Bile acid receptor (Homo sapiens), sequence (Q96RI1 whole entry, looked up, the tested form may be a part): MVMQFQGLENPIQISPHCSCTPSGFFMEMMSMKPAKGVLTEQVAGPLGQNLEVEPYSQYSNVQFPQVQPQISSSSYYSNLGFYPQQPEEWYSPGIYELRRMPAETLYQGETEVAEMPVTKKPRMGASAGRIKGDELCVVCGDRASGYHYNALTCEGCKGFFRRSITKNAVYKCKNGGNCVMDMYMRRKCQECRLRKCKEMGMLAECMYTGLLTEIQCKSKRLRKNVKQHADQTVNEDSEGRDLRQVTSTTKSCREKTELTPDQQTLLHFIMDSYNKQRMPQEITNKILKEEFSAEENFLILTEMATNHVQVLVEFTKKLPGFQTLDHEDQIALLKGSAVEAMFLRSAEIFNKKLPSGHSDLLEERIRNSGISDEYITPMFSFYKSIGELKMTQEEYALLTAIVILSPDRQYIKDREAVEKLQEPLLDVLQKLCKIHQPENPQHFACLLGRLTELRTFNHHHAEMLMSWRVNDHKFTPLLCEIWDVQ
Nuclear respiratory factor 1 (Homo sapiens), sequence (Q16656 whole entry, looked up): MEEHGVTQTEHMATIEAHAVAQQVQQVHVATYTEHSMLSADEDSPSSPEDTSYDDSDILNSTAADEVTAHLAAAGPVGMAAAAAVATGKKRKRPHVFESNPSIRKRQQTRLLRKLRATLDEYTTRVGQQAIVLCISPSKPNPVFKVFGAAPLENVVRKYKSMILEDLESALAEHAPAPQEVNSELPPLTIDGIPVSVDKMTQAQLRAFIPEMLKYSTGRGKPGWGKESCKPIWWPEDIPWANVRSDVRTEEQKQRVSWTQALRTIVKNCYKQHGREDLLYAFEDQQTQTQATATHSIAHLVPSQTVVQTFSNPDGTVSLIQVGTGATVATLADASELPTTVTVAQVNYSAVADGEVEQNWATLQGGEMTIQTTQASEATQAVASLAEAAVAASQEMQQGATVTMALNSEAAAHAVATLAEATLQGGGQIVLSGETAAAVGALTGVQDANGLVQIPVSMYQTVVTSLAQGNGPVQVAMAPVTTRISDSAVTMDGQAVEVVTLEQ
Estrogen-related receptor gamma (Homo sapiens), sequence (P62508 whole entry, looked up, the tested form may be a part): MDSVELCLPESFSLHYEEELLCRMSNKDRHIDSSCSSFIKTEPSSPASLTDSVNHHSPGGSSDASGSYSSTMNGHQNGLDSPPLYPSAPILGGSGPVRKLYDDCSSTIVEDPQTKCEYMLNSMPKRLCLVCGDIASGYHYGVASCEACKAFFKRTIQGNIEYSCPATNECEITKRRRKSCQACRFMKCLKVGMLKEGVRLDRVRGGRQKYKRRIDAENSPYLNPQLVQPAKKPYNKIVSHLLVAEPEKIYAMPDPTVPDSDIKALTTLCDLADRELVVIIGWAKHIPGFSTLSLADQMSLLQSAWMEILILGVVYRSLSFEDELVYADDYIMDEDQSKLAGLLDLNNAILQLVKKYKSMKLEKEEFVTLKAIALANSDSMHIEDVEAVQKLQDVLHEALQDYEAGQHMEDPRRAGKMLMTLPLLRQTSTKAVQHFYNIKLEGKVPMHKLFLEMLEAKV
Steroid hormone receptor ERR1 (Homo sapiens), sequence (P11474 whole entry, looked up, the tested form may be a part): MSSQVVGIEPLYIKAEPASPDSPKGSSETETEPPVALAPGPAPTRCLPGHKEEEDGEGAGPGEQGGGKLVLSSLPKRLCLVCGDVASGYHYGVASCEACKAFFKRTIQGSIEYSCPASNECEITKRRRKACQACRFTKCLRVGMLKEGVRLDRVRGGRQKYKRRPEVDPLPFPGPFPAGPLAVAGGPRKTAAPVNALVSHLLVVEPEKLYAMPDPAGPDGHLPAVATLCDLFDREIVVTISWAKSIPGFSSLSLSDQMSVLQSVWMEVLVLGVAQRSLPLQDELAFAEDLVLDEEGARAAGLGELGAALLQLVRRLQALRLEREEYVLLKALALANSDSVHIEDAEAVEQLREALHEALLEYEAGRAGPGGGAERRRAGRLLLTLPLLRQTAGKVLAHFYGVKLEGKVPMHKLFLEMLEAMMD
Glucocorticoid receptor (Homo sapiens), sequence (P04150 whole entry, looked up, the tested form may be a part): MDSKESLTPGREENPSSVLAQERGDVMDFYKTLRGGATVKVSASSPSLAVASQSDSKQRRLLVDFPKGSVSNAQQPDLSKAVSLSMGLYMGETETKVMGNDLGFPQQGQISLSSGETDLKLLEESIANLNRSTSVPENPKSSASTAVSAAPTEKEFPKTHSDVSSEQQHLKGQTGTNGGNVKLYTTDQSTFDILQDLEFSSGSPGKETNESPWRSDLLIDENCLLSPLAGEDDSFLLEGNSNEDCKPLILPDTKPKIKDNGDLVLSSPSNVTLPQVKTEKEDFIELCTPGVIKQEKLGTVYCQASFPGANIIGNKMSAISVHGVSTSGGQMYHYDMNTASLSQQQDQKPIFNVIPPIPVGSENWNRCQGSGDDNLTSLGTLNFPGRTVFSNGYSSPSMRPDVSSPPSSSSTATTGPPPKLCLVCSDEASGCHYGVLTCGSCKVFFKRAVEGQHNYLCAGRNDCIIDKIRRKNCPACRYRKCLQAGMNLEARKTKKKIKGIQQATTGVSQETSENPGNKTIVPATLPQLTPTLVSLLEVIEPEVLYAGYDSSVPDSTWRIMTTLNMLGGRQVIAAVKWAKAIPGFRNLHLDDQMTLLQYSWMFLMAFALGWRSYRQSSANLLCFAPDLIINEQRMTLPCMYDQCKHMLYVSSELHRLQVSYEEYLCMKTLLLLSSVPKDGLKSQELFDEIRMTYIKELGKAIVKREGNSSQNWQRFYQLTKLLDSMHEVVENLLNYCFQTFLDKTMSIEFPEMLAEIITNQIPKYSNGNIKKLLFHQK
Oxysterols receptor LXR-beta (Homo sapiens), sequence (P55055 whole entry, looked up, the tested form may be a part): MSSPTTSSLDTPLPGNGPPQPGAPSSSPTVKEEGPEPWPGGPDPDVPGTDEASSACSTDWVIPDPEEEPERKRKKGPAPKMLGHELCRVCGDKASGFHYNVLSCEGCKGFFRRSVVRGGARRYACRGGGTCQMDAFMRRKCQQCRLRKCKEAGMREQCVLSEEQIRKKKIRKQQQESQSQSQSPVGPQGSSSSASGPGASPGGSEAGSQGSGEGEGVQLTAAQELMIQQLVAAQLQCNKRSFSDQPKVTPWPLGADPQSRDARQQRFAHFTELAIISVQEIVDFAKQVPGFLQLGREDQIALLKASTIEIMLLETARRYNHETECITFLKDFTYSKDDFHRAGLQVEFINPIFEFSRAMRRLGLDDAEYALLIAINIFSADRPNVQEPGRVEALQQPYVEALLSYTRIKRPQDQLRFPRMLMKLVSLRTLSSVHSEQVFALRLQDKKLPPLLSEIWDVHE
X-box-binding protein 1 (Homo sapiens), sequence (P17861 whole entry, looked up): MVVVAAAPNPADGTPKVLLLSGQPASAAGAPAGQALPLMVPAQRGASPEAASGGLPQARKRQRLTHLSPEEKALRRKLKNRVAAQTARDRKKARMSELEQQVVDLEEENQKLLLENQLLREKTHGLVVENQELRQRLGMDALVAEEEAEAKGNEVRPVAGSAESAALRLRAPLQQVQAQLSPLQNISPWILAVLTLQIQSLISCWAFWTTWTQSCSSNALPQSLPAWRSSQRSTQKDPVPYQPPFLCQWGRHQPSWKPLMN
Hepatocyte nuclear factor 4-alpha (Homo sapiens), sequence (P41235 whole entry, looked up, the tested form may be a part): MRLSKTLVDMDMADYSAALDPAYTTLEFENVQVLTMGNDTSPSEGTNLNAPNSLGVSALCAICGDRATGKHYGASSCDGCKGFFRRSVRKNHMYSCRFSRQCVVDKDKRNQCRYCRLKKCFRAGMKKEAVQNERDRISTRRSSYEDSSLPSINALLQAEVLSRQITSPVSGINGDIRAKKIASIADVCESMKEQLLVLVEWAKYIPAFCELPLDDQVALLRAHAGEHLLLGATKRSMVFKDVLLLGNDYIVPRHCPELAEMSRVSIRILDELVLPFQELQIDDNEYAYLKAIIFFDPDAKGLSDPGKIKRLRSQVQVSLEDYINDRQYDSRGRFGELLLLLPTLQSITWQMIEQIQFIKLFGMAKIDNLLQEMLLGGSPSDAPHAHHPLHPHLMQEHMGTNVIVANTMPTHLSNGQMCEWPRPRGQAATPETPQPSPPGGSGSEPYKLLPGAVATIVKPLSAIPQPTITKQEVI
Nuclear receptor subfamily 4 group A member 2 (Homo sapiens), sequence (P43354 whole entry, looked up, the tested form may be a part): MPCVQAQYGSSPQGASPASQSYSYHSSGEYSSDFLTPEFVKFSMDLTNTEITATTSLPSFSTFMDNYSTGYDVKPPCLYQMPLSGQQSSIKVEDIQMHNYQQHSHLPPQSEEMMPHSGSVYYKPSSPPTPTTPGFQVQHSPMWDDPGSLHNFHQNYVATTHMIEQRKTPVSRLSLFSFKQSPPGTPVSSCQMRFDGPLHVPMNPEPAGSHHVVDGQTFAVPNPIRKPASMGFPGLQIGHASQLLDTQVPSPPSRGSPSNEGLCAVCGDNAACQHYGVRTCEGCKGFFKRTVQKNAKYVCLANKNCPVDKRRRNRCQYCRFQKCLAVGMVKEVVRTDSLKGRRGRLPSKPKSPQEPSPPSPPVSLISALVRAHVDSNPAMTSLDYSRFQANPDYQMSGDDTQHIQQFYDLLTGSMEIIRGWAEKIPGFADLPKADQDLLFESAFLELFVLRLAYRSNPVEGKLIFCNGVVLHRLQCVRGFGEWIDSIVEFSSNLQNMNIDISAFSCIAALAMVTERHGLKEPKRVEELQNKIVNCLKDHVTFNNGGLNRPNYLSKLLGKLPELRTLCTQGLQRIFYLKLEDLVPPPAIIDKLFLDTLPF

For `O=[N+]([O-])c1ccc(O)cc1C(F)(F)F`, the AC50 in assay [1] is 26.8 µM (active); in assay [5], 31 µM (active); in [16], 25.2 µM (active). Moreover, the call in [2], in [3], in assay [4], in assay [6], in assay [7] and in assay [8] was inactive. The result in assay [9], in [10], in [11], in assay [12], in [13] and in assay [14] was inactive. For the same compound, the compound was classed as inactive in assay [15].

With `CCCC(C)C(O)CC` (stereo not given), the result in assay [1], in assay [2], in assay [3], in assay [5], in assay [6] and in [17] was inactive. The outcome in [8], in assay [18], in assay [10], in assay [14], in [15] and in [16] was inactive.

As to `COC(C)(C)CCCC(C)CC=O` (stereo not given), the result in assay [1], in assay [2], in assay [3], in [4], in assay [5] and in assay [6] was inactive. The call in assay [7], in assay [8], in assay [10], in assay [11], in assay [13] and in [14] was inactive. Further, the compound was classed as inactive in assay [15] and in [16].

In the case of `Cc1ccc(C)o1`, the compound was classed as inactive in [1], in assay [2], in [3], in assay [5], in [6] and in assay [17]. Besides, the compound was called inactive in [7], in [9], in [18], in assay [14], in assay [15] and in [16].

With `CCOC(=O)c1ccc(N)cc1`, the compound was classed as inactive in assay [1], in assay [2], in [3], in assay [5], in [6] and in assay [17]. Besides, the outcome in assay [8], in assay [9], in assay [18], in assay [11], in assay [13] and in [14] was inactive. The compound was classed as inactive in assay [15] and in assay [16].

As for `CCOC(=O)C1OC1c1ccccc1` (stereo not given), the compound was called inactive in assay [1], in assay [2], in assay [3], in assay [5], in [6] and in [17]. Besides, the outcome in assay [8], in [12], in assay [13], in assay [14] and in assay [16] was inactive.

In the case of `N#Cc1ccc(CC(=O)c2cccc(C(F)(F)F)c2)cc1`, the compound was classed as inactive in assay [1], in [2], in assay [4], in assay [5], in assay [7] and in assay [8]. Besides, the compound was called inactive in [11], in [12], in assay [13] and in assay [15]. Moreover, the AC50 in assay [3] is 26.3 µM (active); in [14] it was 100 µM (active); in [16] it was 100 µM (active).

`C=C(C)C(=O)OCCOCCOCCOC(=O)C(=C)C`: the compound was called inactive in assay [1], in [2], in [3], in assay [5], in [6] and in assay [17]. Further, the compound was called inactive in assay [8], in [18], in assay [13] and in assay [16].

With `CC1=NN(c2ccc(S(=O)(=O)O)cc2)C(=O)C1`, the call in assay [1], in assay [2], in assay [3], in assay [5], in assay [6] and in assay [17] was inactive. Besides, the outcome in [8], in assay [10], in assay [13], in [15] and in assay [16] was inactive.

Take `CCCN(CCC)S(=O)(=O)c1ccc(C(=O)O)cc1`: the compound was classed as inactive in [1], in [2], in [3], in assay [4], in [5] and in assay [6]. Also, the compound was called inactive in [7], in assay [8], in assay [11], in [13], in [15] and in [16].

The values are drawn from PubChem BioAssay (EPA / NIEHS).
